Screening data: PubChem BioAssay, National Center for Advancing Translational Sciences (NCATS)
Coupling enz – qHTS Assay for Inhibitors of Fructose-1,6-bisphosphate Aldolase from Giardia Lamblia: Coupling assay counterscreen. AID 2472, 2010. coupling enzyme system counterscreen, AmpLite Red fluorescence. activity change, negative = inhibition, % at 58.2 µM, hits read low. 290,000 tested, 0.67% active; in the data active = activity change below about -30%
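Activity here indicates interference with the coupling reaction, not aldolase inhibition. Compounds at 57.5 uM final met coupling enzymes for 10 min at RT; substrate and AmpLite Red detection followed, with a 525/598 nm fluorescence read after 20 min.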
Tau fluor cs – Counterscreen qHTS for Inhibitors of Tau Fibril Formation, Fluorescence Polarization | tau K18 P301L Alexa594 fluorescence, heparin fibrillization | Potency, µM (doses to about 57.7 µM), for inactives: top-dose activity change, negative = decrease | 280,000 tested, 0.93% active | AID 1463, 2008; note: potency is the fitted concentration of half-maximal effect; nearly all actives have a fitted effect of over 55% in size
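Human tau K18 P301L (15 uM unlabeled, 0.24 uM Alexa 594-labeled) in 100 mM sodium acetate pH 7 with 20 uM heparin, 6 hr at 37 C. ThT 30 uM added, 1 hr ambient; Alexa 594 FP and total fluorescence read at 555/632 nm.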
Tau fibril ThT – qHTS for Inhibitors of Tau Fibril Formation, Thioflavin T Binding; recombinant tau K18 P301L (four-repeat tau fragment), heparin-induced fibrillization, ThT fluorescence; 270,000 tested, 2.1% active; Microtubule-associated protein tau (Homo sapiens), P10636; Potency, µM (doses to about 57.4 µM), for the others: at the top dose activity, negative = inhibition, most hits filed as inhibitors; AID 1460, 2008; note: potency is the fitted concentration of half-maximal effect; nearly all actives have a fitted effect of over 55% in size
Target sequence (P10636 561-689 P618L limits assumed): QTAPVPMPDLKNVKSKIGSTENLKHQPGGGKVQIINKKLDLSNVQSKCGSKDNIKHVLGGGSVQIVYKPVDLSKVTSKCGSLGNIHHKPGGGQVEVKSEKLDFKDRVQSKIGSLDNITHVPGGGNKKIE
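Heparin-induced (20 uM) aggregation of recombinant human K18 P301L tau, 15 uM unlabeled with 0.24 uM labeled, pH 7 acetate buffer, 6 hr at 37 C with compound. Fibrils quantified by 30 uM ThT fluorescence after 1 hr ambient incubation.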
Tau fibril FP – qHTS for Inhibitors of Tau Fibril Formation, Fluorescence Polarization. Microtubule-associated protein tau (Homo sapiens), P10636. K18 P301L tau heparin fibrillization, Alexa594 FP, 6 h. Potency, µM (doses to about 57.7 µM), for the others: at the top dose activity, negative = inhibition, actives largely listed as inhibitors. 280,000 tested, 0.39% active. AID 1468, 2008; note: potency is the fitted concentration of half-maximal effect; nearly all actives have a fitted effect of over 55% in size
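Steps: dispense K18 P301L tau (15 uM plus 0.24 uM Alexa 594 tracer, final) in pH 7 sodium acetate; add compound; add heparin (20 uM final); incubate 6 hr, 37 C; add ThT (30 uM final); after 1 hr ambient, read FP.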
* = called active by the depositor; ! = not confirmed by another sample; [ ] = another dose, or the depositor's remark. Sampled rows, rich in hits. Any-hit rate of the full collection: about 2.7%. Unless noted, calls come from the whole dose curve; as a rule, active = well fitted curve in the direction sought with a large enough effect; inconclusive = small, poorly fitted or top-dose-only effect, or another doubt; inactive = no such curve, though single readings can be large; an effect the other way counts as inactive or inconclusive. % is set by controls: 0 for no effect and ±100 for the full control effect.

Screening CCOC(=O)c1c(C)[nH]c(N=Nc2ccc(C)cc2C)c1C returned Coupling enz -22.1, Tau fluor cs inconclusive, Tau fibril ThT 6.31µM* and Tau fibril FP 13.0%.
Screening NC(=S)n1[nH]c(-c2ccc([N+](=O)[O-])cc2)c(N=Nc2ccc(Cl)cc2)c1=O returned Coupling enz -1.0, Tau fluor cs inconclusive, Tau fibril ThT 3.98µM* and Tau fibril FP 9.2%.
Screening COc1ccccc1CNC(=O)c1c[nH]c2ccc(S(=O)(=O)Nc3cc(C)cc(C)c3)cc2c1=O returned Tau fluor cs inconclusive, Tau fibril ThT 4.1% and Tau fibril FP 8.91µM*.
`Cc1ccc(NC(=O)CCn2cnc3onc(-c4ccc(F)cc4)c3c2=O)c(Br)c1` gave Tau fluor cs -29.3%, Tau fibril ThT -0.2% and Tau fibril FP inconclusive.
Cn1c(=O)c2c(nc3n(-c4ccc(O)cc4)c(-c4ccc(Br)cc4)cn23)n(C)c1=O was read as Tau fluor cs -2.7%, Tau fibril ThT -1.4% and Tau fibril FP 3.6%.
Screening O=C1N=C(c2ccccc2)S/C1=C\c1cccs1 returned Coupling enz 1.0, Tau fluor cs inconclusive, Tau fibril ThT 7.94µM* and Tau fibril FP inconclusive.
S=C(Nc1ccccc1)Nc1ccc(OCc2ccc(Cl)cc2Cl)cc1 was read as Coupling enz -2.0, Tau fluor cs 14.1µM*[quencher], Tau fibril ThT inconclusive and Tau fibril FP -1.3%.
`COc1ccc(N/C=C2\CCc3ccccc3C2=O)cc1` gave Coupling enz -39.2*, Tau fluor cs 28.2µM*[quencher], Tau fibril ThT 0.891µM* and Tau fibril FP -14.7%.
For COc1ccc(C(=O)/C=C/c2ccccc2F)c(OC(=O)c2ccc([N+](=O)[O-])cc2)c1 the results were Coupling enz -2.1, Tau fluor cs inconclusive, Tau fibril ThT inconclusive and Tau fibril FP 11.4%.
For Cc1ccc(OC(=S)Nc2ccc(F)cc2)cc1 the results were Coupling enz -0.1, Tau fluor cs 3.4%, Tau fibril ThT 4.1% and Tau fibril FP 3.0%.
For Cc1ccc(Nc2c(-c3c[nH]c4ccccc34)nc3ccccn23)cc1 the results were Tau fluor cs 8.91µM*[quencher], Tau fibril ThT inconclusive and Tau fibril FP -3.7%.
CC(=O)[C@]1(O)Cc2c(O)c3c(c(O)c2[C@@H](O[C@H]2C[C@H](N)[C@H](O)[C@H](C)O2)C1)C(=O)c1c(O)cccc1C3=O was read as Coupling enz -35.2*, Tau fluor cs inconclusive, Tau fibril ThT 4.47µM* and Tau fibril FP 25.1µM*.
Screening Fc1cccc(C[n+]2csc3ccccc32)c1 returned Coupling enz -1.8, Tau fluor cs -23.1%, Tau fibril ThT 25.1µM* and Tau fibril FP inconclusive.
CC(=O)Nc1ccc(Nc2cc(-c3ccccc3)nc3ncnn23)cc1 was read as Coupling enz 1.4, Tau fluor cs -9.9%, Tau fibril ThT -15.9% and Tau fibril FP 5.8%.
`CC(C)=CCC1=C(O)c2ccccc2C(=O)C1=O` gave Coupling enz -60.9*, Tau fluor cs inconclusive, Tau fibril ThT 28.2µM* and Tau fibril FP inconclusive.
For Cc1oc2ccc(O)c(CN3CCCCCC3)c2c1C(=O)Nc1cccc(Cl)c1C the results were Tau fluor cs -2.9%, Tau fibril ThT -5.2% and Tau fibril FP 10.0%.
Screening COc1ccc(CCC(=O)NCc2ccc3c(c2)CCN3C(=O)c2ccc(Cl)cc2)cc1 returned Tau fluor cs 4.4%, Tau fibril ThT 8.6% and Tau fibril FP -8.4%.
Screening COc1cccc(Nc2ncc3nc(-c4cccs4)c(=O)n(C[C@H]4CCCO4)c3n2)c1 returned Coupling enz -0.2.
Cc1cccc(-c2nc3c(C#N)c[nH]n3c2NC2CCCCC2)c1 was read as Tau fluor cs -6.7%, Tau fibril ThT 0.8% and Tau fibril FP -4.0%.
Screening COCCNC(=O)CC(=O)N/N=C/c1ccc(C(=O)OC)cc1 returned Coupling enz 3.2, Tau fluor cs -1.6%, Tau fibril ThT -15.3% and Tau fibril FP inconclusive.
`COc1ccc2c3c(cccc13)N(C)N=C2C` gave Coupling enz -4.6, Tau fluor cs inconclusive, Tau fibril ThT 7.08µM* and Tau fibril FP inconclusive.
Screening O=C(CCCN1C(=O)/C(=C\c2ccccc2)SC1=S)Nc1cccc(C(=O)O)c1 returned Coupling enz 7.4.
Screening c1ccc(Oc2c3ccccc3nc3ccccc23)cc1 returned Coupling enz 4.2, Tau fluor cs -11.2%, Tau fibril ThT inconclusive and Tau fibril FP -1.1%.
COc1ccc(C(c2c[nH]c3ccccc23)c2c[nH]c3ccccc23)cc1O was read as Coupling enz -4.5, Tau fluor cs 14.1µM*[quencher], Tau fibril ThT inconclusive and Tau fibril FP inconclusive.
Screening N#Cc1cc(N)ccc1Sc1ccc(Cl)cc1 returned Coupling enz -5.5, Tau fluor cs 15.8µM*[quencher], Tau fibril ThT -15.5% and Tau fibril FP -1.5%.
For Cc1ccccc1NC(=O)/C=C/c1ccc([N+](=O)[O-])s1 the results were Coupling enz -1.0, Tau fluor cs inconclusive, Tau fibril ThT 12.6µM* and Tau fibril FP inconclusive.
Fc1ccc(-n2ncc3c(Nc4cccc(Cl)c4)ncnc32)cc1 was read as Tau fluor cs inconclusive, Tau fibril ThT inconclusive and Tau fibril FP 10µM*.
For COc1ccccc1C1CCN(c2ccc(CO)cc2[N+](=O)[O-])CC1 the results were Coupling enz -1.0, Tau fluor cs inconclusive, Tau fibril ThT 14.1µM* and Tau fibril FP -0.7%.
`N#Cc1ccc2ccn(CC(=O)N3CCCc4ccccc43)c2c1` gave Coupling enz -39.5*, Tau fluor cs -15.4%, Tau fibril ThT -2.1% and Tau fibril FP 6.5%.
`FC(F)(F)c1ccccc1-c1nc(NCc2cccs2)c2ccccc2n1` gave Coupling enz -2.7.
For CCN(CC)S(=O)(=O)c1ccc2c(c1)N(CC(=O)Nc1c(C)cccc1C)C(=O)CO2 the results were Tau fluor cs 15.0%, Tau fibril ThT 10.8% and Tau fibril FP 5.3%.
For COc1ccc2c(c1)Cc1sc(NC(=O)c3cccc(Cl)c3)nc1-2 the results were Tau fluor cs -22.5%, Tau fibril ThT inconclusive and Tau fibril FP -10.1%.
O=C(NNc1cc(Br)c(O)c(Br)c1)c1ccccc1 was read as Coupling enz -21.0, Tau fluor cs inconclusive, Tau fibril ThT 5.01µM* and Tau fibril FP 15.8µM*.
`O=C1C(=O)N2C(=C1C(=O)N1CCCCCC1)c1ccccc1CC21CCCC1` gave Coupling enz -17.6, Tau fluor cs 1.7%, Tau fibril ThT -15.5% and Tau fibril FP -4.1%.
